Screens (PubChem BioAssay)
DT40 TDP1 CPT – growth inhibition of DT40 Tdp1-/-;hTDP1 cells with camptothecin (screen for TDP1 inhibitors). Potency, µM (highest dose often 46.2 µM), without a hit: at the highest dose activity change, negative = growth inhibition, most hits filed as inhibitors. actives 12% (n = 420,000). chicken DT40 Tdp1-/-;hTDP1 cells + 20 nM CPT, ATP luminescence, 48 h; further: potency means the concentration at half of the fitted maximal effect; nearly all actives have a fitted effect of over 55% in size
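Chicken DT40 Tdp1-/- cells complemented with human TDP1, 400 cells/well, exposed to compounds plus 20 nM camptothecin for at least 48 h at 37 C; viability read as ATP content by CellTiter-Glo luminescence.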
HT1080-NT tox – kills 2HG-producing HT-1080-NT fibrosarcoma cells. actives 1.6% (n = 360,000). Potency, µM (top dose mostly 46.1 µM), for inactives: at the highest dose activity, negative = less viability, actives largely listed as cytotoxic. HT-1080-NT fibrosarcoma viability, CellTiter-Glo ATP luminescence, 48 h. AID 686970;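 further: NT is the 2HG producing partner of a matched IDH1 knockdown line; potency means the concentration at half of the fitted maximal effect; 0% = DMSO-treated cells and -100% = media-only wells without cells; nearly all actives have a fitted effect of over 55% in size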
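Compounds were tested in concentration-response format on HT-1080-NT cells for 48 hours at 37 degrees C. Cell viability came from CellTiter-Glo luminescence; curves were classified by r2, response magnitude and activity.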
IL-1B inflam inh – inflammasome signaling inhibition, IL-1 beta readout | THP-1 LPS/ATP IL-1B secretion, AlphaLISA, 16 h; hits give low values | AID 743279 | actives 4.7% (n = 360,000) | activity change, % at 57.5 µM; in the data active means activity change below about -50%; inconclusive means mostly about -30% to -49%
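THP-1 cells pretreated 1 hr with compounds (up to 57.5 uM final), then stimulated with LPS (250 ng/mL final) plus ATP (1.25 mM final); secreted IL-1B measured by AlphaLISA after 16 hr, decreased signal indicating inhibition.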
DT40 TDP1 no CPT – qHTS for Inhibitors of human tyrosyl-DNA phosphodiesterase 1 (TDP1): qHTS in cells in absence of CPT; DT40 Tdp1-/- hTDP1 cells, no CPT, ATP luminescence, 48 h; Potency, µM (series often up to 46.2 µM), for the others: at the top dose activity change, negative = growth inhibition, actives largely listed as inhibitors; actives 15% (n = 420,000); AID 686978, 2013; further: potency means the concentration at half of the fitted maximal effect; nearly all actives have a fitted effect of over 55% in size
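Camptothecin absent (DMSO only). Human TDP1-complemented DT40 knockout cells, 400 cells/well, 37 °C for minimum 48 hr; ATP measured via CellTiter-Glo, 30 min dark incubation, luminescence.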
HT1080 IDH1KD tx – HT-1080 IDH1 knockdown cell toxicity (counter line) | HT-1080 IDH1 knockdown viability, ATP luminescence, 48 h | Potency, µM (series often up to 46.1 µM), inactives show at the top dose activity, negative = toxicity, usual class: cytotoxic | actives 2% (n = 360,000);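 further: potency means the concentration at half of the fitted maximal effect; 0% = DMSO wells and -100% = cell-free medium wells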
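Viability of IDH1-knockdown HT-1080 fibrosarcoma cells was assessed by CellTiter-Glo after 48 h at 37 °C with titrated compound; concentration-effect curves were classified by fit quality and response size.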
Active calls of the source: *; ? = inconclusive; / = no result shown; [ ] = dose if it differs, or a comment. Shown are actives, neighbours in structure and some others; about 19% of the full set was active somewhere. Unless noted, the call rests on the fitted dose curve; in most records, active means well fitted curve in the direction sought with a large enough effect; inconclusive means small, poorly fitted or top-dose-only effect, or another doubt; inactive means no such curve, though single readings can be large; an effect the other way counts as inactive or inconclusive. Unless noted, on the % scale 0 is the no-effect control and ±100 the full control effect.

SMILES | DT40 TDP1 CPT | HT1080-NT tox | IL-1B inflam inh | DT40 TDP1 no CPT | HT1080 IDH1KD tx
COc1cc2c(cc1OC)/C(=C/c1ccc(Br)cc1)C(=O)OC2 | ? | ? | 0.0 | 18.4µM* | ?
COc1ccc(-c2ccc3c(c2)S(=O)(=O)c2cccc(C(=O)NCCOc4ccccc4Cl)c2C3=O)cc1OC | 23.1µM* | -2.5% | 158.7 | 23.1µM* | 8.2%
COc1cc2c(cc1OC)CN(C(=O)/C=C/c1cc(OC)c(OC)c(OC)c1)CC2 | ? | -6.8% | -11.7 | 9.2µM* | -5.8%
Clc1ccc(/C=C/c2ccc3ccccc3n2)cc1Cl | 6.31µM* | / | / | 3.55µM* | /
CC1CCc2c(sc(NC(=O)COC(=O)c3ccc(NC(=O)CC#N)cc3)c2C#N)C1 (stereo unspecified) | 18.8% | -8.9% | -0.7 | -17.2% | 8.4%
CCOC(=O)N1CCN(C(=O)c2cc(COc3ccc(F)cc3F)on2)CC1 | ? | 0.8% | 7.7 | ? | -4.5%
Cc1ccc(NC(=O)CCC(=O)N/N=C/c2cccnc2)cc1 | -16.1% | 3.0% | 11.4 | ? | 8.4%
Cc1nnc(N2CCC(C(=O)NCc3ccc(F)cc3)CC2)c2nn(-c3ccc(Cl)cc3)c(C)c12 | 16.4µM* | / | / | ? | /
CCc1ccc2c(c1)NC(=O)C2(C)Cc1ccccc1Cl (stereo unspecified) | ? | ? | 39.2 | ? | ?
Cc1ccc2[nH]c(=O)c(CN(Cc3cccnc3)C(=O)c3ccncc3)cc2c1 | ? | ? | 9.8 | 20.6µM* | ?
CC(C)NC(=O)[C@@H]1CSC2c3ccccc3C(=O)N21 (stereo partly specified) | 5.2% | 1.8% | 2.0 | 1.1% | 4.4%
CCn1cc(/C=C(\NC(=O)c2ccc(OC)cc2)C(=O)N2CCOCC2)c2ccccc21 | -7.5% | 3.3% | -3.0 | 22.1% | -2.8%
C/C(=N/NC(=O)CNC(=O)c1ccncc1)c1ccco1 | 1.3% | 9.1% | 7.4 | -1.4% | 13.5%
CCCc1cc(=O)oc2cc(C)c(CN3CCCC3)c(O)c12 | ? | -1.8% | 39.1 | 16.4µM* | 4.2%
Cc1ccc(N(CC(=O)NC2CCCCC2)C(=O)CCCC(=O)Nc2ccccn2)cc1 | -18.3% | -1.6% | 16.6 | -23.1% | -1.0%
CC(C)[C@H](NC(=O)[C@@H]1CSC2c3ccccc3C(=O)N21)C(=O)N1CCCCC1 (stereo partly specified) | -13.6% | -2.7% | 10.0 | -1.0% | -3.4%
O=C(O)C1=CC(c2ccc(Br)cc2)n2ncnc2N1 (stereo unspecified) | 1.7% | / | / | 13.9% | /
C#CC[N+](C)(C)CCCCCCCCCCCC | 1.3µM* | 10.3µM* | -87.6* | 0.651µM* | 11.6µM*
C#CCn1c(=NC(=O)c2cccs2)sc2cccc(OC)c21 | ? | -21.0% | 50.8 | 13µM* | -19.9%
CCOC(=O)c1ccc(CSc2nnc(N)s2)cc1 | ? | -10.7% | 4.7 | -11.8% | -14.5%
COc1cc(-c2cnc3c(NC=O)cc(-c4cccc(NC(C)=O)c4)cn23)cc(OC)c1OC | 0.517µM* | ? | 157.1 | 0.517µM* | ?
Cc1ccc(CNC(=O)COc2cccc3c2OC(C)(C)C3)cc1 | ? | -6.1% | -15.1 | 18.4µM* | -4.6%
CCOC(=O)c1ccc(NC(=O)c2cc3c(n(-c4ccc(C)cc4)c2=O)CC(C)(C)CC3=O)cc1 | -4.8% | / | / | ? | /
C=C[C@@H]1c2c(F)cccc2N(S(=O)(=O)c2ccc(C)cc2)[C@H](c2ccc(C(=O)OC)cc2)C1(C#N)C#N | ? | 15.2% | 49.6 | ? | 9.0%
CC(=O)NC(Cc1ccccc1C)C(=O)NC1CCN(C(=O)c2ccc(C)cc2)CC1 (stereo unspecified) | -6.1% | 5.3% | 19.3 | 6.0% | 4.9%
SMILES | DT40 TDP1 CPT | HT1080-NT tox | IL-1B inflam inh | DT40 TDP1 no CPT | HT1080 IDH1KD tx
Cc1nc(NC(=O)CSc2nnc(-c3ccc4c(c3)OCO4)o2)c(Cl)cc1Cl | -15.8% | -3.3% | 23.5 | ? | -0.8%
O=C(NCc1cccs1)C1CC(c2ccc(Cl)cc2)=NO1 (stereo unspecified) | 13µM* | -21.7% | 3.8 | 11.6µM* | ?
O=C(c1ccco1)N(CC1CCCO1)c1nc(-c2ccccc2)cs1 (stereo unspecified) | ? | ? | -10.0 | 23.1µM* | ?
CCOC(=O)c1c(NC(=O)CC2Nc3ccccc3NC2=O)sc(C)c1C (stereo unspecified) | 8.2µM* | -4.9% | -5.3 | 18.4µM* | -9.8%
CCOc1ccc(NC(=O)C2(c3cccs3)CCOCC2)cc1 | -27.4% | / | / | ? | /
O=C(Nc1ccc(F)cc1)N1CCN(C/C=C/c2ccccc2)CC1 | ? | -10.9% | -14.4 | 29.1µM* | -4.1%
CCCCn1cc2c(c1-c1ccccc1Br)c(=O)n(C)c(=O)n2C | 23.1µM* | / | / | 16.4µM* | /
COc1cccc(CNC(=O)CCCn2nc(C)c3sc4ccccc4c3c2=O)c1 | 16.4µM* | / | / | ? | /
O=C(NCc1ccccc1Cl)c1ccc(CS(=O)(=O)c2ccc(Br)cc2)o1 | 23.1µM* | / | / | 13µM* | /
O=C(Oc1c(-c2ccccc2)c(=O)n2c3c(cccc13)CC2)c1ccc(Cl)cc1 | -22.7% | 21.6% | 14.9 | 20.6µM* | 13.3%
COc1cc(O)cc(O)c1C(=O)/C=C/c1ccccc1 | 14.6µM* | -16.3% | -106.1* | 14.6µM* | -13.3%
COc1ccc(C(=O)N2CCCC(C(=O)N3CCCCCC3)C2)cc1 (stereo unspecified) | -9.5% | -0.2% | 8.8 | -5.2% | 4.3%
CCN1/C(=C/C(C)=C/c2sc3ccccc3[n+]2CC)Sc2ccccc21 | 0.184µM* | 10.3µM* | -97.5* | 0.184µM* | 1.46µM*
CN(C)c1ccc(/C=N/c2cc(-c3ccccc3)nn2-c2ccccc2)cc1 | -11.0% | -0.1% | ? | ? | 2.5%
COC(=O)CCC(=O)OC1(C)C(=O)C2=CN(CCCOC(C)C)C(c3ccc(OC)cc3)=CC2=C(Br)C1=O (stereo unspecified) | 18.4µM* | -3.0% | -0.7 | 16.4µM* | -10.5%
Cc1nc(-n2nc(C)c(Cc3ccc4c(c3)OCO4)c2C)sc1C(=O)Nc1cccc(Cl)c1 | ? | / | / | 16.4µM* | /
Cc1ccc(Cl)cc1NC(=O)c1sc(-n2nc(C)c(Cc3ccc4c(c3)OCO4)c2C)nc1C | ? | / | / | 2.91µM* | /
COCCNC(=O)C1(C)CCN(C(=O)c2cc(C)nn2C(C)(C)C)C1 (stereo unspecified) | 17.5% | 25.0% | 7.6 | 1.5% | 11.1%
CC1Cc2ccccc2N1C(=O)COC(=O)/C=C/c1ccc(F)cc1 (stereo unspecified) | -15.0% | -1.8% | -4.6 | -27.6% | 1.5%
CC(C)NC(=S)NN=C1CCC(c2ccccc2)CC1 (stereo unspecified) | ? | 6.9% | 10.4 | 16.4µM* | 11.9%
Cn1cc(-c2ccccc2C(N)=O)c(=O)c2cc(Cl)ccc21 | 1.0% | 5.4% | 24.0 | -24.0% | 5.3%
O=C(CNC(=O)c1ccccn1)N=Nc1c(O)[nH]c2ccccc12 | ? | -21.4% | 26.6 | 14.6µM* | -16.4%
